We go through nine compounds from PubChem BioAssay (NCI).

This is part of a sample that, as a whole, favours compounds with a hit. Of some 79,000 tested, about 15% had one in any assay. Unmarked numbers belong to inactive results. Calls of active or inactive are those of the source. No stated cut-off is given here; in the data, active means growth inhibition above about 70%; inactive means the rest.

Assay [1] in a line: NCI Yeast Anticancer Drug Screen. Data for the rad50 strain (AID 155).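 Further: 0% = growth of vehicle-only cultures of the same strain.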 The conditions noted are these: S. cerevisiae rad50 strain growth inhibition, stronger effect = higher value. A digest of the protocol: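 Relative growth inhibition (compound vs vehicle) was measured in yeast with a defined repair-gene alteration.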
Assay [2] is described as follows: NCI Yeast Anticancer Drug Screen. Data for the mec2-1 strain (AID 157). The settings on record: S. cerevisiae mec2-1 strain, stronger effect = higher value. In short, it runs like this:
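Each compound was tested on mec2-1 yeast, a strain altered in DNA damage repair or cell cycle control. Growth inhibition is reported relative to vehicle.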

Assay [3] can be described thus: NCI Yeast Anticancer Drug Screen. Data for the sgs1 mgt1 strain (AID 161).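 Further: 0% = growth of cultures given vehicle only.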 The settings on record: S. cerevisiae sgs1 mgt1 strain, stronger effect = higher value. In short, it runs like this:
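Genetically altered yeast, compound exposure, growth inhibition relative to vehicle.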

Assay [4] is described as follows: NCI Yeast Anticancer Drug Screen. Data for the cln2 rad14 strain (AID 165).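 Further: 0% = growth equal to vehicle treated cultures.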 The settings on record: S. cerevisiae cln2 rad14 strain, stronger effect = higher value. A digest of the protocol: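 Test compounds were added to cln2 rad14 yeast cultures; inhibition of growth was then determined by comparison with vehicle treatment.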
Assay [5] in a line: NCI Yeast Anticancer Drug Screen. Data for the bub3 strain (AID 167). The conditions noted are these: S. cerevisiae bub3 mutant strain, stronger effect = higher value. In short, it runs like this:
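Screening used yeast with an engineered genetic alteration affecting cell cycle control. Compound-exposed cultures were compared with vehicle cultures, and reduced growth was taken as inhibition.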

A short description of assay [6]: NCI Yeast Anticancer Drug Screen. Data for the mlh1 rad18 strain (AID 175). The settings on record: S. cerevisiae mlh1 rad18 strain growth inhibition, stronger effect = higher value. A digest of the protocol: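 Inhibition values reflect reduced growth of mutant yeast versus vehicle-treated controls following compound exposure; the mutations affect DNA damage repair.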
Setting [7] is: at 5.0 µM (retest, dose inferred, filed as 0.5).
[8] abbreviates: at 50.0 µM (retest, dose inferred, filed as 5.0).

For the compound `O=c1onc(-c2ccc(Cl)cc2)c2ccccc12`, the growth inhibition in assay [1] (setting [7]) was 8%; in assay [1] (setting [8]) it was 3%; in assay [1] (at 50.0 µM), 6.6%; in assay [2] (setting [7]) it was 4%; in assay [2] (setting [8]), 3%; in assay [2] (at 50.0 µM) it was 16.4%. The growth inhibition in assay [3] (setting [7]) was 7%; in assay [3] (setting [8]), 5%; in assay [3] (at 50.0 µM) it was -1.2%; in assay [4] (setting [7]), 5%; in assay [4] (setting [8]), 6%; in assay [4] (at 50.0 µM), 82.7% (active). The growth inhibition is 2% in assay [5] (setting [7]); 6% in assay [5] (setting [8]); 14.4% in assay [5] (at 50.0 µM); -1% in assay [6] (setting [7]); 4% in assay [6] (setting [8]); 8.15% in assay [6] (at 50.0 µM).

`Cc1c[nH]c2nc(C)n(-c3ccccc3)c(=N)c12`: the growth inhibition in assay [1] (setting [7]) was -1%; in assay [1] (setting [8]), 2%; in assay [1] (at 50.0 µM), 6.1%; in assay [2] (setting [7]), 1%; in assay [2] (setting [8]), -3%; in assay [2] (at 50.0 µM) it was 16.5%. The growth inhibition is -3% in assay [3] (setting [7]); 3% in assay [3] (setting [8]); 2.5% in assay [3] (at 50.0 µM); 2% in assay [4] (setting [7]); -8% in assay [4] (setting [8]); 38% in assay [4] (at 50.0 µM). Further, the growth inhibition in assay [5] (setting [7]) was -3%; in assay [5] (setting [8]) it was -3%; in assay [5] (at 50.0 µM), -6.85%; in assay [6] (setting [7]) it was -2%; in assay [6] (setting [8]), -2%; in assay [6] (at 50.0 µM) it was 8.65%.

As for `Cc1cc(C)c(O)c(C(C)(C)C)c1`, the growth inhibition is -1% in assay [1] (setting [7]); 3% in assay [1] (setting [8]); 92.3% (active) in assay [1] (at 50.0 µM); 1% in assay [2] (setting [7]); 1% in assay [2] (setting [8]); 59.7% in assay [2] (at 50.0 µM). In addition, the growth inhibition was 1% in assay [3] (setting [7]); 0% in assay [3] (setting [8]); 74.7% (active) in assay [3] (at 50.0 µM); 2% in assay [4] (setting [7]); 8% in assay [4] (setting [8]); 64.6% in assay [4] (at 50.0 µM). For the same compound, the growth inhibition is 3% in assay [5] (setting [7]); -10% in assay [5] (setting [8]); 66.8% in assay [5] (at 50.0 µM); 2% in assay [6] (setting [7]); 4% in assay [6] (setting [8]); 89.7% (active) in assay [6] (at 50.0 µM).

As to `CC(=O)Oc1c(C)cc([N+](=O)[O-])cc1[N+](=O)[O-]`, the growth inhibition in assay [1] (setting [7]) is -11%; in assay [1] (setting [8]), 99% (active); in assay [1] (at 50.0 µM) it was 99.7% (active); in assay [2] (setting [7]), 1%; in assay [2] (setting [8]), 99% (active); in assay [2] (at 50.0 µM) it was 99.8% (active). Further, the growth inhibition was 11% in assay [3] (setting [7]); 99% (active) in assay [3] (setting [8]); 99.8% (active) in assay [3] (at 50.0 µM); 16% in assay [4] (setting [7]); 99% (active) in assay [4] (setting [8]); 98.9% (active) in assay [4] (at 50.0 µM). Moreover, the growth inhibition in assay [5] (setting [7]) was 9%; in assay [5] (setting [8]), 99% (active); in assay [5] (at 50.0 µM) it was 99% (active); in assay [6] (setting [7]), 16%; in assay [6] (setting [8]) it was 99% (active); in assay [6] (at 50.0 µM), 99.7% (active).

In the case of `CC1(C)N=C(N)N=C(N)N1c1cccc(OCc2cccc(N)c2)c1`, the growth inhibition is -2% in assay [1] (setting [7]); 1% in assay [1] (setting [8]); 15.8% in assay [1] (at 50.0 µM); 12% in assay [2] (setting [7]); -5% in assay [2] (setting [8]); 5.65% in assay [2] (at 50.0 µM). Also, the growth inhibition in assay [3] (setting [7]) was -7%; in assay [3] (setting [8]), 1%; in assay [3] (at 50.0 µM), -8.35%; in assay [4] (setting [7]) it was 13%; in assay [4] (setting [8]), -9%; in assay [4] (at 50.0 µM), 65.5%. Besides, the growth inhibition in assay [5] (setting [7]) was -20%; in assay [5] (setting [8]), -4%; in assay [5] (at 50.0 µM) it was -36.9%; in assay [6] (setting [7]), 5%; in assay [6] (setting [8]) it was 1%; in assay [6] (at 50.0 µM) it was 9.1%.

As for `CC1(C)CC(=O)C(C(c2ccc3c(c2)OCO3)N2CCOCC2)C(=O)C1` (configuration not stated), the growth inhibition was -22% in assay [1] (setting [7]); -17% in assay [1] (setting [8]); 99.2% (active) in assay [1] (at 50.0 µM); 9% in assay [2] (setting [7]); -13% in assay [2] (setting [8]); 99.5% (active) in assay [2] (at 50.0 µM). The growth inhibition in assay [3] (setting [7]) was -21%; in assay [3] (setting [8]) it was 4%; in assay [3] (at 50.0 µM), 99.3% (active); in assay [4] (setting [7]) it was -9%; in assay [4] (setting [8]), 3%; in assay [4] (at 50.0 µM) it was 98.2% (active). Besides, the growth inhibition in assay [5] (setting [7]) is 20%; in assay [5] (setting [8]) it was -11%; in assay [5] (at 50.0 µM), 98.8% (active); in assay [6] (setting [7]) it was -26%; in assay [6] (setting [8]) it was -27%; in assay [6] (at 50.0 µM), 99.1% (active).

`CC(/C=N/NS(=O)(=O)c1ccc(C)cc1)=C(c1ccccc1)c1ccccc1`: the growth inhibition was 18% in assay [1] (setting [7]); 87% (active) in assay [1] (setting [8]); 81.2% (active) in assay [1] (at 50.0 µM); 35% in assay [2] (setting [7]); 96% (active) in assay [2] (setting [8]); 55.5% in assay [2] (at 50.0 µM). In addition, the growth inhibition in assay [3] (setting [7]) was -79%; in assay [3] (setting [8]), 96% (active); in assay [3] (at 50.0 µM), 82.5% (active); in assay [4] (setting [7]), -10%; in assay [4] (setting [8]), 89% (active); in assay [4] (at 50.0 µM), 72.8% (active). Also, the growth inhibition in assay [5] (setting [7]) is 43%; in assay [5] (setting [8]), 93% (active); in assay [5] (at 50.0 µM) it was 70.4% (active); in assay [6] (setting [7]), 62%; in assay [6] (setting [8]) it was 94% (active); in assay [6] (at 50.0 µM) it was 85% (active).

Regarding `COc1c2c(cc3ccc(=O)oc13)C(Cl)C(Cl)O2` (configuration not stated), the growth inhibition was 7% in assay [1] (setting [7]); 97% (active) in assay [1] (setting [8]); 77.7% (active) in assay [1] (at 50.0 µM); 4% in assay [2] (setting [7]); 98% (active) in assay [2] (setting [8]); 84.8% (active) in assay [2] (at 50.0 µM). Also, the growth inhibition was 10% in assay [3] (setting [7]); 98% (active) in assay [3] (setting [8]); 92.8% (active) in assay [3] (at 50.0 µM); -16% in assay [4] (setting [7]); 97% (active) in assay [4] (setting [8]); 18.9% in assay [4] (at 50.0 µM). In addition, the growth inhibition in assay [5] (setting [7]) was 9%; in assay [5] (setting [8]), 98% (active); in assay [5] (at 50.0 µM), 91.2% (active); in assay [6] (setting [7]), 14%; in assay [6] (setting [8]), 97% (active); in assay [6] (at 50.0 µM), 97.7% (active).

For `O=C(NC(Cc1ccc(I)cc1)C(=O)O)c1cccc(Br)c1` (configuration not stated), the growth inhibition in assay [1] (setting [7]) is 24%; in assay [1] (setting [8]) it was 39%; in assay [1] (at 50.0 µM) it was -14.4%; in assay [2] (setting [7]), 13%; in assay [2] (setting [8]), 6%; in assay [2] (at 50.0 µM), -35%. The growth inhibition in assay [3] (setting [7]) is 23%; in assay [3] (setting [8]), 37%; in assay [3] (at 50.0 µM) it was -20.5%; in assay [4] (setting [7]) it was 17%; in assay [4] (setting [8]) it was 34%; in assay [4] (at 50.0 µM), -8.15%. The growth inhibition in assay [5] (setting [7]) is 21%; in assay [5] (setting [8]), 29%; in assay [5] (at 50.0 µM), -28.9%; in assay [6] (setting [7]) it was 23%; in assay [6] (setting [8]), 32%; in assay [6] (at 50.0 µM), -15.9%.
